Bioassay records from PubChem BioAssay.
mHTT CaM bind – inhibitors of human mutant huntingtin-calmodulin interaction. P42858. AlphaScreen His-mHTT/GST-CaM binding, luminescence. inhibition, % at 15 µM. 190,000 tested, 3.6% active. AID 1671202
Pf apPOL block – Pf-apPOL DNA polymerase inhibition; Recombinant Pf-apPOL, molecular beacon fluorescence, 1.5 h; 210,000 tested, 0.25% active; inhibition, % at 10 µM; AID 1794808
Each line names hits and unclear results; the compound was inactive in the other large screens; ! = not active in a repeat. This is a sample that favours compounds with a hit; in the whole collection about 3.5% have one here. Rule as the data show it: active = inhibition above about 50%; inactive = the rest.

Cc1nc2c(C(=O)N3CCCCC3)cnn2c(C)c1Cc1ccc(Cl)cc1	mHTT CaM bind 100
c1ccc(Nc2nc(N3CCCCC3)nc(N3CCNCC3)n2)cc1	none
O=C1c2cccnc2C(=O)N1c1ccc(Oc2ccc(N3C(=O)c4cccnc4C3=O)cc2)cc1	mHTT CaM bind 99.0
CCOc1ccc(C(=O)NCCc2cc3cc(C)c(C)cc3[nH]c2=O)cc1OCC	none
O=C(c1c(F)cccc1F)N1CCN(c2ccc(Cl)c(Cl)c2)CC1	none
O=C(Nc1ccc(NC(=O)c2cccs2)cc1)c1ccc(NC(=O)c2cccs2)cc1	none
CC1(C)CC(=O)c2cc(C(=O)Nc3cccc(F)c3)c(=O)n(-c3ccc(Cl)cc3)c2C1	none
Cc1nc2c(SCC(=O)NCc3ccco3)nnc(-c3ccccc3)c2s1	mHTT CaM bind 52.9
CCn1ccc(C(=O)N2CCN(c3nc(CN4CCC(C)CC4)cs3)CC2)n1	none
CN(C)CCCNCc1cccn1C	none
c1ccc(-c2nnc(-c3ccccn3)o2)nc1	none (no result: Pf apPOL block)
Cc1ccc(-c2cn3cc(C(=O)NC(C)c4cccnc4)ccc3n2)cc1C (centres undefined)	mHTT CaM bind 52.7
CCNC(=O)N1CCCC(c2cccc(C(=O)NCc3ccccc3Cl)c2)C1 (centres undefined)	none
CCc1ccc(NC(=O)N2CCC(n3c(-c4ccco4)nc4cccnc43)C2)cc1 (centres undefined)	mHTT CaM bind 51
CCOc1ccc(NC(=O)C(C(C)C)N2C(=O)c3ccccc3C2=O)cc1 (centres undefined)	none
CCCn1c(C(=O)NCc2ccccn2)cc2sc(Br)cc21	mHTT CaM bind 72
Cc1ccc(C2Oc3ccccc3C3=C2C(c2cccs2)n2ncnc2N3)cc1 (centres undefined)	none
COc1c(O)cc2c(c1O)C1OC(CO)C(O)C(O)C1OC2=O (centres undefined)	none (no result: mHTT CaM bind)
Cn1nc(COCc2cccc(F)c2)c2c1CCN(C(=O)Nc1ccccc1)C2	none
CCCC1(C)N=C(c2ccc(OCC)cc2)CC(c2ccccc2O)N1 (centres undefined)	none
Cc1ccc(Oc2ncccc2NC(=O)c2ccc3c(c2)OCCCO3)c2c1CCC2	none (no result: mHTT CaM bind)
Cc1ccc(C=C2Oc3cc(O)cc(C)c3C2=O)cc1	none
COc1ccc(NC(=O)c2ccc(OC)c([N+](=O)[O-])c2)cc1OC	none
CN1CCCc2cc(C(CNC(=O)Nc3cccs3)N3CCCC3)ccc21 (centres undefined)	mHTT CaM bind 55
CCOc1ncccc1C(=O)Nc1cccc(-c2ccc3nnc(C)n3n2)c1	none
N#CC1=C(N)Oc2n[nH]c(-c3ccc(Br)cc3)c2C1c1cccnc1 (centres undefined)	none
COc1ccc(C(CC(=O)N2CCCC(C)C2)c2c(O)cc(OC)cc2OC)cc1 (centres undefined)	none
Cc1nc2ccccc2n1C(=O)c1ccc(F)cc1	none
c1ccc(-c2nc(-c3cccnc3)[nH]c2-c2ccccc2)cc1	none (no result: mHTT CaM bind)
Cc1ccccc1-c1cc(-c2ccccc2O)on1	none
O=C(Nc1ccccc1)c1c(NC(=O)C2CC2)sc2c1CCCC2	none
O=C(c1cccc(Cl)c1)N1CCC(=O)N([C@H](COCc2cccc(Cl)c2)Cc2ccccc2)CC1	mHTT CaM bind 100.0
O=C(c1ccncc1)N1CCCC2(C1)Nc1cccnc1NC2=NC1CCCC1 (centres undefined)	none
Cc1ccc(-c2nnc(N3CCC(C(=O)NCCCN4CCOCC4)CC3)o2)cc1	none
CS(=O)(=O)N(CC(=O)Nc1ccccc1Cl)c1ccc(Cl)c(Cl)c1	none
Cc1cc(C)nc(-n2nc(C)c3c2NC(=O)CC3c2ccc3ccccc3c2)n1 (centres undefined)	mHTT CaM bind 70
COc1ccc(C2=NC3(CCCCC3)NC(c3ccccc3O)C2)cc1 (centres undefined)	mHTT CaM bind 59
COc1ccc(C2C(C#N)=C(N)Oc3n[nH]c(C)c32)cc1COc1cccc(Cl)c1 (centres undefined)	mHTT CaM bind 69
CN1/C(=C\C(=O)c2ccc([N+](=O)[O-])cc2)C(C)(C)c2ccccc21	none
CCc1nc(N2CCCC2=O)sc1C(=O)N1CCN(c2cc(C)ccc2C)CC1	mHTT CaM bind 95.4
O=[N+]([O-])c1cccc(S(=O)(=O)n2cc(Br)cn2)c1	mHTT CaM bind 80
Cc1ccc(N2NC(=O)/C(=C\c3ccc(O)c([N+](=O)[O-])c3)C2=O)cc1Cl	none
COc1cccc(C=C2Oc3c(ccc4c3CN(Cc3ccccn3)CO4)C2=O)c1	mHTT CaM bind 99.3
CN(Cc1ccccc1)S(=O)(=O)c1ccc(F)c(C(=O)Nc2ccc(Cl)cc2)c1	none
CC(=O)N1CCC2(CC1)Nc1cccnc1NC2=NCc1ccccc1	none
COc1ccccc1Nc1nc(-c2ccccn2)cs1	mHTT CaM bind 97.0
Cc1ccnc(Nc2nc(-c3ccncc3)cs2)c1	none
COCCn1cc2c3c(cccc31)CN(C(=O)Cc1ccc(Cl)cc1)CC2	mHTT CaM bind 81
COC(=O)c1cccc(NC(=S)NC(=O)c2csc([N+](=O)[O-])c2)c1	none (no result: mHTT CaM bind)
CCc1ccc(C2(O)CC(C(F)(F)F)=NN2C(=O)c2cccc(Br)c2)cc1 (centres undefined)	none
O=C(c1ccncc1)N1CCC2(CC1)Nc1cccnc1NC2=NCc1ccccc1	none
O=C(c1ccccc1Cl)N1CCCN(C2CCN(Cc3ccc(F)cc3)C2=O)CC1 (centres undefined)	mHTT CaM bind 57
O=C(C1CCCC1)N1CCN(c2nc(CN3CCCCCC3)cs2)CC1	none
N#Cc1c(-c2ccccc2)cc(-c2cccs2)nc1Br	none
CCCOc1ccc(-c2c(C#N)c(N)n3c(nc4ccccc43)c2C#N)cc1OC	none
O=C1NC(c2cccc(F)c2)Nc2sc3c(c21)CCC3 (centres undefined)	none
CC1CCN(c2ncc3c(n2)CCN(Cc2cccc(F)c2F)C3)CC1	mHTT CaM bind 74
O=C(Nc1ccc([N+](=O)[O-])cc1O)C1C2CC/C=C\CCC21 (centres undefined)	Pf apPOL block 93
CCC(=O)N1CCc2sc(C(=O)N3CCN(CC)CC3)cc2C1	none
COc1ccccc1CNc1ccc2c(c1)CCC2	mHTT CaM bind 79
COc1ccc(S(=O)(=O)NCc2ccc3c(c2)OCO3)cc1OC	none
Cc1nnc2ccc(-c3cccc(NC(=O)c4cc(Br)ccc4Cl)c3)nn12	mHTT CaM bind 56.9
O=C1OC(c2cccc(Cl)c2)=N/C1=C\c1ccc(F)cc1	none
O=C(NCc1ccc(F)cc1)C1CCN(c2ccc(N3CCCC3)nn2)CC1	none
COc1cc(OC)c2ccc(=O)oc2c1C(CCN1CCOCC1)c1ccc2c(c1)OCO2 (centres undefined)	none
Cc1ccc(S(=O)(=O)N2CCCC(C)(C(=O)NCc3ccc(F)cc3)C2)cc1 (centres undefined)	none
CC[C@@H]1C(=O)[C@H](Cc2ccccc2)[C@H]2CCCC(=O)N3CC[C@@H]1[C@@H]23	none
COc1ccc(C(=O)N2CCN=C2N2CCN(c3cccc(Cl)c3)CC2)cc1	mHTT CaM bind 85.0
O=C1OC(c2cccc(Cl)c2Cl)=N/C1=C\c1ccc([N+](=O)[O-])cc1	none
Cc1cccc(C(=O)NCc2ccc(N3CCOCC3)nc2)c1	none
CCOc1cc(/C=C/c2ccc3cccc(O)c3n2)ccc1O	none
